Screening data from PubChem BioAssay.
Shown are actives, neighbours in structure and some others; about 16% of the full set was active somewhere.
TDP1 cell CPT – qHTS for Inhibitors of human tyrosyl-DNA phosphodiesterase 1 (TDP1): qHTS in cells in presence of CPT. chicken DT40 Tdp1-/-;hTDP1 cells + 20 nM CPT, ATP luminescence, 48 h. Potency, µM (doses to about 46.2 µM), usual class: inhibitors. 420,000 tested, 12% active; further: nearly all actives have a fitted effect of over 55% in size
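Chicken DT40 Tdp1-/- cells complemented with human TDP1, 400 cells/well, exposed to compounds plus 20 nM camptothecin for at least 48 h at 37 C; viability read as ATP content by CellTiter-Glo luminescence.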
uPA surface inh – qHTS for Inhibitors of Cell Surface uPA Generation; cell surface uPA generation assay, qHTS; Potency, µM (doses to about 38.3 µM), hits mostly inhibitors; 330,000 tested, 0.31% active; active means well fitted inhibition curve with a large enough effect; inconclusive means small, poorly fitted or top-dose-only effect; inactive means no such curve, though single readings can be large or run the other way; tested in mouse RAW 264.7 cells; further: nearly all actives have a fitted effect of over 55% in size
TDP1 block – qHTS Assay for Inhibitors of Tyrosyl-DNA Phosphodiesterase (TDP1); recombinant TDP1, AlphaScreen DNA substrate cleavage; Potency, µM (series often up to 130 µM), hits mostly inhibitors; 350,000 tested, 0.28% active; AID 485290, 2010; further: nearly all actives have a fitted effect of over 40% in size
Target sequence (Q9NUW8 whole entry, looked up): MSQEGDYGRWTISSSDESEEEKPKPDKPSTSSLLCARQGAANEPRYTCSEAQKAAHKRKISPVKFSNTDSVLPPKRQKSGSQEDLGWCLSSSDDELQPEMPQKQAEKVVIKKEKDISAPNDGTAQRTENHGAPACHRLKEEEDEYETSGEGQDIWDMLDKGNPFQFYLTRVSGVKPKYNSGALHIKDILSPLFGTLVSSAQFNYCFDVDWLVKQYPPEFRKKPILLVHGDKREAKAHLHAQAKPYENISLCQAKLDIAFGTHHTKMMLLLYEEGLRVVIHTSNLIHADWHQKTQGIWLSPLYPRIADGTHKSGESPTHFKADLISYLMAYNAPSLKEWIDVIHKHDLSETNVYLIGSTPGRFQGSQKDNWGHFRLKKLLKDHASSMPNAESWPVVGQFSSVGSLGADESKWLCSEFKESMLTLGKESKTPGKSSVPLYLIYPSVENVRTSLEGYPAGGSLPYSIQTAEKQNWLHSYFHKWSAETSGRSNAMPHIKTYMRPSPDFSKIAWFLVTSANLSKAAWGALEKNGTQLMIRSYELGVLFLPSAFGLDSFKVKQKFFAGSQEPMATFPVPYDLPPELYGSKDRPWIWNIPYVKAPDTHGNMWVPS
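E. coli-derived human Tdp1, 1 nM final. Cpd preinc 15 min RT; substrate 15 nM final, 5 min RT; AS bead mix 10 ug/ml final, 10 min RT. Signal loss = tyrosine-FITC cleavage. No-enzyme wells = max signal.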
DT40 TDP1 no CPT – qHTS for Inhibitors of human tyrosyl-DNA phosphodiesterase 1 (TDP1): qHTS in cells in absence of CPT; DT40 Tdp1-/- hTDP1 cells, no CPT, ATP luminescence, 48 h; Potency, µM (top dose mostly 46.2 µM), most hits filed as inhibitors; 420,000 tested, 15% active; AID 686978, 2013; further: nearly all actives have a fitted effect of over 55% in size
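Luminescent ATP content (CellTiter-Glo) served as the growth readout. Knockout chicken DT40 cells expressing human TDP1 were exposed to compounds without camptothecin for a minimum 48 hr at 37 °C.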
miR-21 act – qHTS Assay for Modulators of miRNAs and/orActivators of miR-21; HeLa miR-21 FLuc reporter, luciferase, 48 h; 340,000 tested, under 10 active; Potency, µM (titrated, usually from 38.3 µM), hits mostly activators;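 further: miR-21 action dims this reporter so a rising signal means less miR-21 action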
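Compounds were titrated across several concentrations (up to approximately 40 uM) and incubated 48 hours with HeLa miR-21-FLuc reporter cells (miR-21 target sequence downstream of FLuc, endogenous miR-21). Readout was firefly luciferase luminescence after lytic detection reagent.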
Numbers stand for hits; – = inactive; ? = inconclusive; · = no result shown; [ ] = remark or other dose. Unless noted, the call rests on the fitted dose curve; in most records, active means well fitted curve in the direction sought with a large enough effect; inconclusive means small, poorly fitted or top-dose-only effect, or another doubt; inactive means no such curve, though single readings can be large; an effect the other way counts as inactive or inconclusive.

SMILES	TDP1 cell CPT	uPA surface inh	TDP1 block	DT40 TDP1 no CPT	miR-21 act
COc1ccc(OC)c2sc(N3CCN(C(=O)C4CC4)CC3)nc12	–	·	–	?	–
CC(=O)Nc1ccc(NC(=O)CSc2nc3[nH]ncc3c(=O)n2-c2ccccc2)cc1	–	–	–	–	–
COc1cc(/C=N/NC(=O)COc2ccc(C)cc2)ccc1OC(=O)c1cccs1	?	–	–	26µM	–
CCOC(=O)c1sc2nc3c(SCCC(=O)O)cc(C(=O)c4cc(OC)ccc4O)cn3c(=O)c2c1C	3.7µM	–	·	5.2µM	–
O=C(CCc1nnc2ccc(NCc3ccco3)nn12)Nc1ccccn1	–	–	25.1µM	–	–
CCc1cc2cc(C)ccc2nc1SCC(=O)N1CCN(C(=O)c2ccco2)CC1	13µM	–	–	21µM	–
COc1cc(-c2nc3cccc(C)n3c2Nc2ccc3c(c2)OCCO3)ccc1O	?	·	–	?	–
Cn1c(CNC(=O)c2ccco2)nnc1SCC(=O)Nc1ccccc1Cl	–	–	–	–	·
Nc1ncc(Br)cc1S(=O)(=O)Nc1cc(C(F)(F)F)cc(C(F)(F)F)c1	?	–	–	18.4µM	?
O=C(C=Cc1cccnc1)c1ccccc1	5.8µM	–	·	5.8µM	·
Cc1ccc(NC(=O)/C(=C\c2cccnc2)NC(=O)c2ccco2)cc1	–	–	–	–	–
COc1cc(-c2nnc(SCC(=O)/C(C#N)=C(\C)N)o2)cc(OC)c1OC	?	–	–	?	–
CCCCN(CC)CCNC(=O)c1cc2c(=O)n(CC)c3ccccc3c2s1	16µM	–	–	21µM	–
Cc1cc(C)cc(NC(=O)c2ccc(S(=O)(=O)N(C)CC3CCCO3)cc2)c1 (configuration not stated)	–	–	–	?	–
CN(CCc1ccccn1)C(=O)Nc1cccc(Cl)c1	–	–	–	–	–
Cc1nn(C)c(Cl)c1NC(=O)OCc1ccc(F)cc1	?	–	–	16µM	–
CCc1ccccc1N1C(=O)C2CC=CCC2C1=O (configuration not stated)	?	–	–	16µM	–
CCN(C(=O)CN(C)S(=O)(=O)c1ccc2c(c1)c(=O)n(C)c(=O)n2C)c1ccc(OC)cc1	–	·	–	23µM	–
CCCCNc1nccnc1-c1cccc(C=O)c1	18µM	·	·	?	·
COc1ccccc1NC(=O)COc1ccc(Br)cc1CNC1CCCC1	?	–	–	?	–
Cc1ccc(C(=O)N2c3ccc(F)cc3CCC2C)o1 (configuration not stated)	?	–	–	?	–
O=c1[nH]cc(NCCc2ccccc2)c(=O)[nH]1	–	–	–	–	–
COc1cccc(CNC(=O)CNC(=O)N2CC(=O)Nc3ccccc32)c1	–	–	–	–	–
CCOC(=O)c1cc(-c2ccccc2)n(CC(=O)Nc2cc(OC)cc(OC)c2)c1C	20.6µM	–	–	16.4µM	–
COc1ccc(N(CC(=O)NCCSC2CCCCC2)S(C)(=O)=O)c(OC)c1	?	·	–	–	–
SMILES	TDP1 cell CPT	uPA surface inh	TDP1 block	DT40 TDP1 no CPT	miR-21 act
O=C1CCC/C=C\C[C@@H](CC(=O)N(CCO)Cc2ccccc2)C(=O)N[C@H](Cc2c[nH]c3ccccc23)CO1	?	–	–	16µM	·
C(=C\c1ccccc1)/CN1CCN(C(c2ccccc2)c2ccccc2)CC1	?	–	–	?	–
CCc1ccc(/C=N/NC(=S)NCCc2ccccc2)cc1	?	–	–	16.4µM	–
CC1=NN(C(=O)Cn2ccc([N+](=O)[O-])n2)C(O)(C(F)(F)F)C1 (configuration not stated)	5.8µM	–	–	5.8µM	–
O=C(Nc1ncc([N+](=O)[O-])s1)c1ccco1	?	–	–	?	–
Cc1ccc(N(C)S(=O)(=O)c2ccc(-c3cnc(C4CC4)o3)cc2)cc1	0.0291µM	?	–	0.0184µM	–
COc1cc(NC(=O)C/C(C)=N/NC(=O)c2cccs2)c(OC)cc1Cl	–	–	–	–	–
O=C(CN1c2ccccc2Sc2ccccc21)N/N=C/c1ccc([N+](=O)[O-])cc1	?	–	·	21µM	–
C[C@H]1Cc2c(COc3ccccc3)nc3c(c2CO1)CN(C(=O)c1ccco1)CC3	·	·	–[12.3 µM]	·	·
Cc1nn(-c2ccccc2)c(C)c1/C=C1\C(=O)N(C)C(=S)N1C	?	–	–	16.4µM	–
CCN(CC(=O)Nc1ccccc1OC)C(=O)c1cc(S(=O)(=O)N2CCCCCC2)ccc1OC	16.4µM	–	–	11.6µM	·
Cc1ccc(S(=O)(=O)N2CCOCC2)cc1NC(=O)CNCc1ccc(Cl)cc1Cl	?	–	–	16µM	·
COc1ccc(C(=O)c2cn(Cc3cccc(C)c3)c3cc4c(cc3c2=O)OCO4)cc1	16.4µM	·	–	25.9µM	–
COc1ccc2nc(NC(=O)C3CCN(S(=O)(=O)c4cccnc4)CC3)sc2c1	12µM	–	–	15µM	–
CCCCOc1ccc(CSc2nncn2N)cc1	–	–	–	–	–
CC1CCN(C(=O)C2CCCCN2S(=O)(=O)c2cccc([N+](=O)[O-])c2)CC1 (configuration not stated)	?	–	–	?	–
Cc1cc(C(=O)NC2CCCN(Cc3ccccc3F)C2)no1 (configuration not stated)	–	–	–	–	–
COc1ccc(-n2nnnc2C(c2ccccc2)N2CCN(C/C=C/c3ccccc3)CC2)cc1 (configuration not stated)	21µM	·	·	?	·
CCN(C(=O)N(CC)c1ccccc1)c1ccccc1	–	–	–	?	·
CCOc1ccc(C(C(=O)NC2CCCCC2)N(C(=O)Cc2cccs2)c2ccc(-n3cnnn3)c(OC)c2)cc1 (configuration not stated)	?	–	–	23.1µM	–
O=C1OCC/C1=C\OCCCO/C=C1\CCOC1=O	–	–	–	–	–
c1ccc(-c2nnsc2-c2ccccc2)cc1	–	–	·	–	–
COc1ccc(NS(=O)(=O)c2ccc(Cl)c(NC(=O)c3ccccc3F)c2)cc1	?	–	–	?	·
CC1CCN(S(=O)(=O)c2ccc(C(=O)NCc3ccco3)cc2)CC1	–	–	–	?	–
CC(C)c1ccc(C2N3CC4([N+](=O)[O-])CN2CC([N+](=O)[O-])(C3)C4(C)C)cc1 (configuration not stated)	8.2µM	–	–	?	–
CC(O)CNCCOc1ccccc1OCc1ccccc1 (configuration not stated)	?	–	·	?	–
COc1cccc(Cn2c(=O)n(Cc3ccco3)c(=O)c3oc4ccccc4c32)c1	?	·	–	23µM	–
Cc1nc(SCC(=O)Nc2nccs2)c(C#N)c(C)c1C	–	1µM	–	?	·
CNC(=O)c1c(NC(=O)c2cccc(C)c2)sc2c1CCC2	?	–	–	?	–
